This is part of a sample that, as a whole, favours compounds with a hit. Of some 79,000 tested, about 15% had one in any assay. Calls of active or inactive are those of the source. Cut-off read from the data, not from the text of the source: active = growth inhibition above about 70%; inactive = the rest.
Key:
[1] = NCI Yeast Anticancer Drug Screen. Data for the rad52 strain (AID 147);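 note: 0% = growth of vehicle-treated control cultures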; settings: S. cerevisiae rad52 mutant growth inhibition, hits give high values
How it was run: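 Here a repair-compromised yeast strain receives each compound; its growth is then quantified and normalised to vehicle-only controls.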

[2] = NCI Yeast Anticancer Drug Screen. Data for the wt1 strain (AID 149);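 note: 0% = growth of vehicle-treated wt1 cultures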; settings: S. cerevisiae wt1 strain (SPY 50644) growth inhibition, hits give high values
How it was run: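 The wt1 strain was treated with compounds, and growth was compared with vehicle-treated cultures to give inhibition.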

[3] = NCI Yeast Anticancer Drug Screen. Data for the rad50EPP+ strain (AID 151);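 note: 0% = growth of vehicle-treated control cultures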; settings: S. cerevisiae rad50 mutant strain, hits give high values
How it was run: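 Read-out is yeast growth inhibition relative to vehicle; cells used were the rad50EPP+ strain.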

[4] = NCI Yeast Anticancer Drug Screen. Data for the mgt1 strain (AID 153); settings: S. cerevisiae mgt1 mutant growth inhibition, hits give high values
How it was run: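 Measured: inhibition of mgt1 yeast growth by compound, normalized to vehicle-treated cultures.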

[5] = NCI Yeast Anticancer Drug Screen. Data for the rad50 strain (AID 155);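 note: 0% = growth of vehicle-only cultures of the same strain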; settings: S. cerevisiae rad50 strain growth inhibition, hits give high values
How it was run: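 Cells are treated with compound, grown, and their growth is then scored against vehicle-only cultures of the same repair-deficient yeast strain.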

[6] = NCI Yeast Anticancer Drug Screen. Data for the mec2-1 strain (AID 157); settings: S. cerevisiae mec2-1 strain, hits give high values
How it was run: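 Using mec2-1 yeast: add compound, measure growth, express inhibition versus vehicle-treated cultures.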

[7] = NCI Yeast Anticancer Drug Screen. Data for the rad14 strain (AID 159);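 note: 0% = growth of vehicle-treated control cultures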; settings: S. cerevisiae rad14 strain growth inhibition, hits give high values
How it was run: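 Readout: yeast growth inhibition, referenced to vehicle-only cultures. Strain bears a defined alteration in DNA damage repair.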

[8] = NCI Yeast Anticancer Drug Screen. Data for the sgs1 mgt1 strain (AID 161);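 note: 0% = growth of cultures given vehicle only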; settings: S. cerevisiae sgs1 mgt1 strain, hits give high values
How it was run: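 Percent growth inhibition was derived by comparing compound-exposed mutant yeast with vehicle-exposed cultures. The strain carries alterations in DNA damage repair.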

[9] = NCI Yeast Anticancer Drug Screen. Data for the CLN2oe strain (AID 163);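 note: 0% = growth of vehicle-only control cultures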; settings: S. cerevisiae CLN2oe strain, hits give high values
How it was run: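 Whole-cell yeast growth assay. A strain engineered for altered cell-cycle control received compound, and inhibition relative to vehicle-treated cultures was recorded.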

[10] = NCI Yeast Anticancer Drug Screen. Data for the cln2 rad14 strain (AID 165);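 note: 0% = growth equal to vehicle treated cultures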; settings: S. cerevisiae cln2 rad14 strain, hits give high values
How it was run: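 Yeast strain cln2 rad14, bearing defects in cell cycle control and DNA repair, serves as the test system; values reflect growth inhibition compared with vehicle.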

[11] = NCI Yeast Anticancer Drug Screen. Data for the bub3 strain (AID 167); settings: S. cerevisiae bub3 mutant strain, hits give high values
How it was run: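 Part of a panel of yeast mutants defective in DNA damage repair or cell cycle regulation. Each strain is grown with compound, and inhibition is calculated relative to solvent-treated cultures.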

[12] = NCI Yeast Anticancer Drug Screen. Data for the wt2 strain (AID 169);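 note: 0% = growth of vehicle-treated yeast cultures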; settings: S. cerevisiae wt2 strain growth inhibition, hits give high values
How it was run: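 Treated yeast vs. vehicle-treated yeast: growth inhibition determined.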

[13] = NCI Yeast Anticancer Drug Screen. Data for the mlh1 strain (AID 171);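 note: 0% = growth of vehicle-treated control cultures of the same strain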; settings: S. cerevisiae mlh1 strain growth inhibition, hits give high values
How it was run: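 A yeast strain with a defined genetic lesion serves as the test organism. Cultures receive compound or vehicle, and growth is measured.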

[14] = NCI Yeast Anticancer Drug Screen. Data for the sgs1 strain (AID 173);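 note: 0% = growth of vehicle-only control cultures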; settings: S. cerevisiae sgs1 mutant, hits give high values
How it was run: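 A genetically defined yeast mutant is incubated with the test compound, and its growth is compared to that of the same strain given vehicle.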

[15] = NCI Yeast Anticancer Drug Screen. Data for the mlh1 rad18 strain (AID 175); settings: S. cerevisiae mlh1 rad18 strain growth inhibition, hits give high values
How it was run: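 Steps: expose repair-defective yeast to compound; measure growth; express inhibition against vehicle-treated controls.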

[16] = NCI Yeast Anticancer Drug Screen. Data for the rad18 strain (AID 177); settings: S. cerevisiae rad18 mutant growth inhibition, hits give high values
How it was run: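 Measured value is growth inhibition of a yeast strain bearing a DNA repair alteration, referenced to vehicle-treated cells.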

[17] = at 5.0 µM (retest, dose inferred, filed as 0.5)
[18] = at 50.0 µM (retest, dose inferred, filed as 5.0)

Measured: growth inhibition

CCOC(=O)[C@H]1Nc2ccc(OC)cc2C2c3ccccc3CC21 (stereo partly specified)
inactive: [1]; at 1.2 µM -22% | [1]; at 3.7 µM -27% | [1]; at 11.0 µM -20% | [1]; at 33.0 µM 57% | [2]; at 1.2 µM -29% | [2]; at 3.7 µM -27% | [2]; at 11.0 µM -25% | [2]; at 33.0 µM 50% | [3]; at 1.2 µM -25% | [3]; at 3.7 µM -19% | [3]; at 11.0 µM -23% | [3]; at 33.0 µM 10% | [3]; at 100.0 µM 4% | [4]; at 1.2 µM -40% | [4]; at 3.7 µM -46% | [4]; at 11.0 µM -46% | [4]; at 33.0 µM 28% | [5]; at 1.2 µM -21% | [5]; at 3.7 µM -12% | [5]; [17] 19% | [5]; at 11.0 µM -19% | [5]; at 33.0 µM 34% | [5]; [18] 9% | [6]; at 1.2 µM -48% | [6]; at 3.7 µM -21% | [6]; [17] -9% | [6]; at 11.0 µM -48% | [6]; at 33.0 µM 29% | [6]; [18] 13% | [6]; at 50.0 µM 34.1% | [7]; at 1.2 µM -54% | [7]; at 3.7 µM -49% | [7]; at 11.0 µM -50% | [7]; at 33.0 µM 0% | [8]; [17] 8% | [8]; [18] 53% | [8]; at 50.0 µM 55.5% | [9]; at 1.2 µM -23% | [9]; at 3.7 µM -28% | [9]; at 11.0 µM -21% | [9]; at 33.0 µM 39% | [10]; [17] 20% | [10]; [18] 37% | [10]; at 50.0 µM 57% | [11]; at 1.2 µM -26% | [11]; at 3.7 µM -19% | [11]; [17] 4% | [11]; at 11.0 µM -27% | [11]; at 33.0 µM 51% | [11]; at 50.0 µM 53.4% | [12]; at 1.2 µM -4% | [12]; at 3.7 µM -14% | [12]; at 11.0 µM -7% | [12]; at 33.0 µM 55% | [13]; at 1.2 µM -29% | [13]; at 3.7 µM -21% | [13]; at 11.0 µM -38% | [13]; at 33.0 µM 46% | [14]; at 1.2 µM 22% | [14]; at 3.7 µM 15% | [14]; at 11.0 µM 24% | [15]; [17] -13% | [15]; [18] 34% | [15]; at 50.0 µM 60.4% | [16]; at 1.2 µM 1% | [16]; at 3.7 µM -9% | [16]; at 11.0 µM 3% | [16]; at 33.0 µM 56%
active: [1]; at 100.0 µM 90% | [2]; at 100.0 µM 90% | [4]; at 100.0 µM 83% | [5]; at 50.0 µM 70% | [5]; at 100.0 µM 91% | [6]; at 100.0 µM 88% | [7]; at 100.0 µM 82% | [9]; at 100.0 µM 89% | [11]; [18] 83% | [11]; at 100.0 µM 90% | [12]; at 100.0 µM 85% | [13]; at 100.0 µM 86% | [14]; at 33.0 µM 71% | [14]; at 100.0 µM 90% | [16]; at 100.0 µM 93%

CC(=O)SC(C[N+](=O)[O-])c1ccccc1 (stereo unspecified)
active: [1]; at 3.7 µM 76% | [1]; at 11.0 µM 88% | [1]; at 33.0 µM 99% | [1]; at 100.0 µM 99% | [2]; at 33.0 µM 95% | [2]; at 100.0 µM 100% | [3]; at 1.2 µM 89% | [3]; at 3.7 µM 92% | [3]; at 11.0 µM 95% | [3]; at 33.0 µM 99% | [3]; at 100.0 µM 99% | [4]; at 33.0 µM 81% | [4]; at 100.0 µM 100% | [5]; at 1.2 µM 81% | [5]; at 3.7 µM 92% | [5]; [17] 87% | [5]; at 11.0 µM 96% | [5]; at 33.0 µM 99% | [5]; [18] 98% | [5]; at 50.0 µM 99.2% | [5]; at 100.0 µM 99% | [6]; at 33.0 µM 94% | [6]; [18] 99% | [6]; at 50.0 µM 99.6% | [6]; at 100.0 µM 100% | [7]; at 33.0 µM 98% | [7]; at 100.0 µM 99% | [8]; [18] 98% | [8]; at 50.0 µM 95.8% | [9]; at 33.0 µM 78% | [9]; at 100.0 µM 99% | [10]; [18] 98% | [11]; at 33.0 µM 97% | [11]; [18] 98% | [11]; at 50.0 µM 95.2% | [11]; at 100.0 µM 99% | [12]; at 33.0 µM 99% | [12]; at 100.0 µM 99% | [13]; at 33.0 µM 96% | [13]; at 100.0 µM 99% | [14]; at 33.0 µM 100% | [14]; at 100.0 µM 99% | [15]; [18] 98% | [15]; at 50.0 µM 99.5% | [16]; at 33.0 µM 93% | [16]; at 100.0 µM 99%
inactive: [1]; at 1.2 µM 55% | [2]; at 1.2 µM 0% | [2]; at 3.7 µM 0% | [2]; at 11.0 µM 17% | [4]; at 1.2 µM 1% | [4]; at 3.7 µM 4% | [4]; at 11.0 µM 18% | [6]; at 1.2 µM 5% | [6]; at 3.7 µM 17% | [6]; [17] -15% | [6]; at 11.0 µM 52% | [7]; at 1.2 µM 14% | [7]; at 3.7 µM 28% | [7]; at 11.0 µM 42% | [8]; [17] -7% | [9]; at 1.2 µM 7% | [9]; at 3.7 µM 19% | [9]; at 11.0 µM 38% | [10]; [17] -20% | [10]; at 50.0 µM 31.1% | [11]; at 1.2 µM 23% | [11]; at 3.7 µM 30% | [11]; [17] 8% | [11]; at 11.0 µM 68% | [12]; at 1.2 µM -3% | [12]; at 3.7 µM -4% | [12]; at 11.0 µM 14% | [13]; at 1.2 µM 5% | [13]; at 3.7 µM 11% | [13]; at 11.0 µM 33% | [14]; at 1.2 µM 15% | [14]; at 3.7 µM 41% | [14]; at 11.0 µM 62% | [15]; [17] -37% | [16]; at 1.2 µM 19% | [16]; at 3.7 µM 33% | [16]; at 11.0 µM 55%
